Data published in the supplement of paper PMC12636033.
± gives the standard deviation of the averaged measurements. Whole data set: some 33,000 sequences, median “E-score (rank enrichment, -0.5 to 0.5)” near -0.0075, cut for the highest 2% near 0.23. The list comes from a sample in which the highest values are over-represented; it also holds similar and randomly drawn sequences.

These sequences were tested on WT Max(13-93) synthetic (M65Nle) (assay: PBM 8-mer E-score (E-score (rank enrichment, -0.5 to 0.5)); higher = stronger preferential binding).
Protocol: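 Protein binding microarray (universal PBM chip covering all 10-mers in fixed probe flanks) with chemically synthesized human Max(13-93) bHLH-LZ analogs (not full-length Max) bearing noncanonical residues (hArg, Tha, Aib, Nle at 65) and aromatic Cys staples. Read-out per 8-mer (and its reverse complement): E-score (rank-based enrichment, -0.5 to 0.5) and Z-score of median probe intensity.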

Sequence	PBM 8-mer E-score
TCACGTAA	0.129 ± 0.01
ATAGCCTG	-0.155 ± 0.11
AATTTCTA	0.172 ± 0.047
CGTTAGGC	0.0594 ± 0.11
CGCGCCCA	0.0179 ± 0.03
ACATATGT	0.265 ± 0.11
ACTACCAT	0.0905 ± 0.098
ATCCGAAA	-0.03 ± 0.061
ACATGCTA	0.174 ± 0.035
GAAACAAC	0.034 ± 0.041
CTGGTGAA	-0.0735 ± 0.0064
ATCACATA	0.175 ± 0.13
ATGTTTTA	0.102 ± 0.043
CGCGGCCA	-0.0571 ± 0.036
ATGGTCTA	-0.0528 ± 0.067
CGGAAAGC	-0.0958 ± 0.16
AATAACAC	0.0775 ± 0.12
GGTTAGGA	0.0556 ± 0.043
CAAATACG	0.138 ± 0.086
TAAGGTAA	0.156 ± 0.086
CCCATGCG	0.187 ± 0.058
ATGACAGG	0.0387 ± 0.051
CGTCGGGA	-0.106 ± 0.096
TGCCCGCA	0.0712 ± 0.065
CCTAATTA	0.138 ± 0.094
ACGTGAGT	0.327 ± 0.035

Sequence	PBM 8-mer E-score
GATAATGA	0.125 ± 0.072
TGACAACA	0.0331 ± 0.06
GATTATAA	0.134 ± 0.066
ATTCGATA	0.0933 ± 0.11
AGAAACTC	-0.0484 ± 0.078
AATAGAGG	0.00232 ± 0.055
GCGTGCAC	0.215 ± 0.033
ATATTTTA	0.271 ± 0.033
AGATAATC	-0.146 ± 0.023
CGGGCTCA	-0.237 ± 0.039
CAGGCCCC	-0.0835 ± 0.04
AAGTTAAC	0.18 ± 0.0042
CAAAAAAC	0.161 ± 0.012
GATAATAA	0.137 ± 0.092
TACATCTA	0.0666 ± 0.053
CAAAAGGC	-0.00832 ± 0.029
CTCCAAAG	-0.102 ± 0.047
ATTAACAC	0.247 ± 0.019
CAAATCAA	0.245 ± 0.008
CGCTTCTA	-0.0256 ± 0.055
CCATAACG	-0.0417 ± 0.027
AAGATAAG	0.152 ± 0.024
CATCCAAG	-0.0693 ± 0.012
CCAGCCCA	-0.176 ± 0.14
ACCCCGCG	-0.0797 ± 0.15
AACAGTTG	-0.0604 ± 0.064

Sequence	PBM 8-mer E-score
ACATGCAC	0.244 ± 0.065
CTTTTCAC	0.241 ± 0.17
AAAATGAT	0.249 ± 0.13
AGGATATC	0.084 ± 0.03
GCACGACA	-0.0608 ± 0.098
GTACGCAA	-0.00199 ± 0.077
ATATATGA	0.0913 ± 0.21
GATGGCAA	0.158 ± 0.091
AAATATAT	0.248 ± 0.032
GCCTCCCA	-0.155 ± 0.12
CCCCCCGA	-0.154 ± 0.12
CCCTGAAG	-0.071 ± 0.03
CATCTCTA	-0.0266 ± 0.00032
ATGTTTAA	0.22 ± 0.078
CACAACAA	0.17 ± 0.053
ACCATGCG	0.243 ± 0.0064
ACGCGTAT	0.108 ± 0.0066
GCAGGATA	-0.184 ± 0.065
AACAGACA	0.184 ± 0.011
AATAAAAA	0.256 ± 0.11
CCACGTGA	0.4829 ± 0.002
CATGTTTC	0.192 ± 0.017
GGCAAGAA	0.127 ± 0.016
AACATACT	0.0867 ± 0.12
ATGCCACG	0.259 ± 0.059
ATGATCGC	-5e-06 ± 0.043

Sequence	PBM 8-mer E-score
GTGATTAA	0.296 ± 0.066
AATATTAA	0.263 ± 0.014
TAATATTA	0.37 ± 0.026
CGTGCTAC	0.2 ± 0.061
AGCACAGC	-0.163 ± 0.16
CCGGCAAC	-0.301 ± 0.024
CACATGGA	0.37 ± 0.02
AATGTGAC	-0.0272 ± 0.014
AGTGGCAC	0.0667 ± 0.064
AGTGCCTG	-0.101 ± 0.011
ATATGGTC	0.164 ± 0.09
GATAACCA	0.24 ± 0.037
ACGTGTCC	0.243 ± 0.037
ATAACATC	0.187 ± 0.028
ATAAATAT	0.267 ± 0.0039
AGTATAAT	0.259 ± 0.07
CATGCTGC	0.183 ± 0.089
CGTTATCA	0.044 ± 0.015
TACTTGGA	0.0409 ± 0.043
ATACGCAC	0.0776 ± 0.052
AAGCACGA	0.125 ± 0.0091
ACATACGC	0.0685 ± 0.056
GATATAAA	0.0778 ± 0.026
CACGTGAA	0.388 ± 0.053
ACAATGAG	0.137 ± 0.029
ATAAAGTC	0.258 ± 0.062

Sequence	PBM 8-mer E-score
ACGCCAGT	-0.159 ± 0.098
AATAAAAC	0.296 ± 0.056
TCGTGTAA	0.1 ± 0.05
GCGCGCCC	0.00746 ± 0.051
CTCGTGCA	0.134 ± 0.097
ATGCATCA	0.254 ± 0.0073
CCAGCAAC	-0.121 ± 0.011
AATGCACG	0.245 ± 0.045
AAACAGTC	-0.0664 ± 0.047
AGTGTTTA	0.0808 ± 0.099
GACATGGA	-0.0676 ± 0.069
AAAGCATA	0.211 ± 0.026
AACGTGAC	0.205 ± 0.016
AACGCGTC	-0.0583 ± 0.0094
ACATGCGC	0.0958 ± 0.095
AAAATGTG	0.205 ± 0.015
ATTAACAG	0.0545 ± 0.024
CCCCTCCC	0.239 ± 0.16
CAACATAC	0.112 ± 0.046
CATGCATC	0.101 ± 0.018
GAGATAAC	0.104 ± 0.025
ACTGAGAC	-0.109 ± 0.043
AATGTCAA	0.0117 ± 0.23
ATATAATA	0.256 ± 0.035
ACCACGTA	0.0522 ± 0.0021
ATATTAAG	0.131 ± 0.02

Sequence	PBM 8-mer E-score
GTCATAAA	0.282 ± 0.021
AGATGTGA	0.16 ± 0.038
ATTACATA	0.24 ± 0.039
TAAGGAGA	0.0617 ± 0.054
ACGCGCCA	0.0474 ± 0.11
GGTTCCTA	-0.109 ± 0.046
TTATTGAA	0.254 ± 0.0091
CATGACAG	0.0777 ± 0.066
ACAATACT	0.117 ± 0.14
CTAATTAG	0.0687 ± 0.053
ATCTTTCG	0.0243 ± 0.034
AACGCAAA	-0.144 ± 0.021
TACAACAA	0.245 ± 0.075
ATGCCCGC	0.00379 ± 0.056
AGTAGCGA	-0.0978 ± 0.08
CTTAATGC	0.162 ± 0.095
CCTGTCGA	0.00438 ± 0.055
TAGGCACA	0.0603 ± 0.0065
ACCAATAT	0.175 ± 0.057
GATGTGCC	-0.0199 ± 0.084
ACCGCGCT	-0.146 ± 0.012
CCAACTCG	-0.00075 ± 0.037
ATTTCTAG	0.0411 ± 0.07
CATGGTCA	0.291 ± 0.031
ACATATAA	0.309 ± 0.078
CTTGCGTA	0.0635 ± 0.052

Sequence	PBM 8-mer E-score
GTAGTACA	0.0953 ± 0.0039
ACATGATC	0.241 ± 0.024
AAGTGGAG	0.0727 ± 0.049
CAAAAAGC	-0.0124 ± 0.093
ACTCGATC	-0.107 ± 0.06
TATGTGAA	0.254 ± 0.13
CAACCGGC	-0.263 ± 0.061
CCCACGCG	0.31 ± 0.011
CCATAACA	0.236 ± 0.036
ATGCAACG	0.0584 ± 0.039
AGACTGGC	-0.174 ± 0.07
CATTATCG	-0.0926 ± 0.0027
ATTGCGTA	0.188 ± 0.035
GTCATCAA	0.0407 ± 0.073
AGTATAAA	0.109 ± 0.12
GGACCTCC	-0.149 ± 0.028
ATTGATTA	0.0358 ± 0.11
ATATAAAA	0.257 ± 0.14
ATGATTAA	0.0011 ± 0.15
GCTAAAAC	-0.101 ± 0.028
AGAGGACA	-0.0937 ± 0.095
ACATGCGT	0.313 ± 0.081
